Experimental data published in PubChem BioAssay AID485314 (National Center for Advancing Translational Sciences (NCATS), 2010).
Hit rate of the full screen: of about 340,000 compounds, about 4,500 (1.3%) were called active. Not shown: some 5% with an inconclusive outcome. The list comes from a sample in which actives are over-represented; it also holds similar structures and randomly drawn compounds. Unmarked numbers belong to inactive results. The call rests on the fitted dose curve; in most records, active means well fitted inhibition curve with a large enough effect; inconclusive means small, poorly fitted or top-dose-only effect, or another doubt; inactive means no such curve, though single readings can be large or run the other way.

target: DNA polymerase beta (Homo sapiens) (UniProt P06746); test: qHTS Assay for Inhibitors of DNA Polymerase Beta; details: Pol beta primer extension/strand displacement, fluorescence kinetic; series mostly up to 114 µM; activity change, negative = inhibition: at the top concentration
In short: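 Preincubation: enzyme (10 nM) with compound, 15 min, RT. Reaction: substrate added to 50 nM final. Reads: 0 and 10 min. Analysis: normalized, Hill fit.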
On the % scale 0 is the no-effect control and ±100 the full control effect; potency means the concentration at half of the fitted maximal effect.

SMILES	activity change, negative = inhibition [%]	Potency
CCc1nnc(NC(=O)Cc2cccs2)s1	-16.2	–
CCN(C(=O)CSc1nnc(C)n2c1cc1occc12)c1ccccc1	-23.3	–
COc1ccc(Cn2ccnc2SCC(=O)Nc2ccc3c(c2)OCO3)cc1	0.783	–
Cc1cc(C(=O)OCC(=O)N2c3ccccc3NC(=O)C2(C)C)c(C)n1-c1ccccc1	-0.675	–
COc1ccc(NC(=O)NC(C)c2c(-n3cccc3)sc(C)c2C)cc1OC (configuration not stated)	-0.276	–
Cc1cc(/C=C2/SC(=O)N(CC(=O)N3CCCC3)C2=O)c(C)n1C	10.2	–
N#Cc1ccccc1CN1C(=O)S/C(=C/c2cccn2-c2cccc(C(=O)O)c2)C1=O	–	11.2 µM (active)
CCC1=Nc2cc(C(=O)NCC(C)c3ccccc3)ccc2Sc2ccc(C)cc21 (configuration not stated)	-9.44	–
COc1ccccc1OCCOc1ccc(/C=N/n2cnnc2)cc1	–	44.7 µM (active)
O=C1CCCC(O)=C1N=Nc1ccc2ncsc2c1	–	35.5 µM (active)
CC(C)(C)C1CCC(=NNC(=O)c2cc(-c3ccccc3)n[nH]2)CC1 (configuration not stated)	-0.4	–
CCOc1ccc(-n2c(O)c(/C=N/Nc3nc(C)cc(C)n3)c3ccccc3c2=O)cc1	-19.5	–
Cn1c2ccccc2c(=O)c2c(=O)n(Cc3ccco3)c(COc3ccccc3)nc21	-7.71	–
COc1ccc(C(=O)/C=C/c2cccnc2)c(OC)c1	7.61	–
O=C(COc1ccc(/C=N/NC(=O)c2ccc(O)cc2)cc1)Nc1ccc([N+](=O)[O-])cc1	–	2.24 µM (active)
CCOc1ccc2[nH]c(C(=O)N/N=C/c3cccc(OC)c3OC)cc2c1	-0.753	–
CCOC(=O)C1CCN(c2ncnc3c2c(-c2ccccc2)cn3-c2cccc(C)c2)CC1	29.8	–
COc1ccc(NC(=O)C(=O)NCc2ccco2)cc1	-4.3	–
CCC(Sc1nnc(-c2ccc(OC)cc2)c(-c2ccc(OC)cc2)n1)C(=O)NC1CCCCC1 (configuration not stated)	1.49	–
Cc1cccc(NC(=O)CSc2ncc(-c3ccccc3)[nH]2)c1C	0.698	–
CCc1nc2ccccc2n(CCOCCOCCn2c(=O)c(CC)nc3ccccc32)c1=O	–	35.5 µM (active)
COc1ccc(OCC(=O)NNC(=O)c2ccc(-c3ccccc3)cc2)cc1	–	44.7 µM (active)
Oc1c(C(c2ccc(F)cc2)N2CCN(Cc3ccccc3)CC2)sc2nc(-c3ccco3)nn12 (configuration not stated)	-1.89	–
CCN(CC)S(=O)(=O)c1nnc(NC(=O)COc2ccccc2Cl)s1	-0.683	–
CN(C)CCCn1c(-c2ccc(Cl)cc2)csc1=Nc1ccccc1	-17.6	–
C=CCOc1ccc(/C=C2\SC(=S)N(CCC(=O)O)C2=O)cc1	9.93	–
O=C(NCc1ccccc1)c1ccc2c(c1)nc1n2CCCCC1	2.98	–
